Results from PMC5540273 (PLoS ONE, 2017).

Columns and labels:
Settings in all cases: concentration: 1 μM,replicates: in singlicate; n = 1
FYN = system: FYN
GAK = system: GAK
GCN2(Kin.Dom.2,S808G) = system: T1, GCN2(Kin.Dom.2,S808G)
T1 construct: gene EIF2AK4

GRK1 = system: GRK1
GRK2 = system: T2, GRK2
T2 construct: gene ADRBK1

GRK3 = system: T3, GRK3
T3 construct: gene ADRBK2

GRK4 = system: GRK4
GRK7 = system: GRK7
GSK3A = system: GSK3A
GSK3B = system: GSK3B
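Further: KINOMEscan kinase panel screen.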

| Structure (SMILES) | %Inh (FYN) | %Inh (GAK) | %Inh (GCN2(Kin.Dom.2,S808G)) | %Inh (GRK1) | %Inh (GRK2) | %Inh (GRK3) | %Inh (GRK4) | %Inh (GRK7) | %Inh (GSK3A) | %Inh (GSK3B) |
| --- | --- | --- | --- | --- | --- | --- | --- | --- | --- | --- |
| O=c1[nH]cc(-c2ccc(O)cc2)c2sc(-c3ccncc3)cc12 [GSK1033723] | 21% | 16% | 6% | 0% | 0% | 0% | 0% | 0% | 63% | 22% |
| CN(c1ccc2c(c1)nc(NCc1ccc(F)cc1)n2C)c1ccnc(Nc2ccc(CS(C)(=O)=O)cc2)n1.Cl [GW813244] | 74% | 15% | 68% | 27% | 0% | 0% | 0% | 0% | 14% | 11% |
| Cn1ccc2ncnc(Oc3ccc(NC(=O)Nc4cccc(C(F)(F)F)c4)c(F)c3)c21 | 10% | 12% | 26% | 15% | 0% | 0% | 24% | 0% | 2% | 7% |
| Cc1ccn2nc(-c3ccc(F)cc3)c(-c3ccncc3)c2c1.Cl [GW457859] | 0% | 0% | 0% | 0% | 0% | 40% | 0% | 59% | 9% | 0% |
| COc1cccc(OC)c1C(=O)Nc1cccc(-c2nn3ccccc3c2-c2ccnc(Nc3cccc(F)c3)n2)c1 [GSK361065] | 22% | 6% | 0% | 0% | 0% | 0% | 0% | 17% | 24% | 0% |
| CN(c1cccc(CNc2nc(Nc3ccc4c(c3)CC(=O)N4)ncc2C(F)(F)F)c1)S(C)(=O)=O | 0% | 33% | 10% | 25% | 0% | 0% | 19% | 0% | 35% | 0% |
| Cc1ccc2c(-c3ccnc(Nc4ccc(C(F)(F)F)cc4)n3)cnn2n1 [GW819776] | 9% | 0% | 3% | 28% | 0% | 3% | 21% | 0% | 74% | 36% |
| O=C(Nc1n[nH]c2cc(-c3ccco3)ccc12)C1CC1 [SB-737447] | 0% | 5% | 25% | 23% | 0% | 0% | 68% | 3% | 96.2% | 66% |
| C[C@@H](Oc1cc(-n2cnc3cc(-c4ccncc4)ccc32)sc1C(N)=O)c1ccccc1Cl [GSK479719] | 29% | 59% | 69% | 100% | 0% | 62% | 62% | 0% | 13% | 24% |
| O=C1NCCc2[nH]c(-c3ccncc3)cc21 | 0% | 5% | 0% | 14% | 25% | 36% | 3% | 27% | 88% | 54% |
| CC(C)c1nc(-c2cccc(NS(=O)(=O)c3ccccc3)c2)c(-c2ccnc(Nc3ccc4c(c3)CN(C)CC4)n2)s1 [GSK1649598] | 98.7% | 87% | 100% | 0% | 0% | 0% | 0% | 0% | 61% | 24% |
| Cl.c1ccc(Oc2ccc(Nc3ccnc4cc(-c5ccc(CN6CCNCC6)o5)ccc34)cc2)nc1 [GW567142] | 82% | 68% | 0% | 0% | 10% | 0% | 0% | 0% | 19% | 0% |
| FC(F)(F)c1cc(Br)cc(Nc2nccc(-c3cnn4ncccc34)n2)c1 [GW810578] | 0% | 20% | 12% | 7% | 14% | 8% | 0% | 10% | 90.4% | 89% |
| Cn1ccc2ncnc(Oc3ccc(NC(=O)Nc4cnn(C(C)(C)C)c4)c(Cl)c3)c21 | 0% | 0% | 23% | 18% | 2% | 6% | 3% | 0% | 14% | 0% |
| C[C@@H](Oc1cc(-n2cnc3ccc(-c4ccncc4)cc32)sc1C(N)=O)c1ccccc1Cl [GSK483724] | 44% | 49% | 0% | 53% | 7% | 32% | 21% | 0% | 76% | 15% |
| Cn1cc(-c2cccc3c(N)c(C(N)=O)nnc23)cn1 | 1% | 36% | 16% | 23% | 7% | 0% | 40% | 36% | 7% | 20% |

| Structure (SMILES) | %Inh (FYN) | %Inh (GAK) | %Inh (GCN2(Kin.Dom.2,S808G)) | %Inh (GRK1) | %Inh (GRK2) | %Inh (GRK3) | %Inh (GRK4) | %Inh (GRK7) | %Inh (GSK3A) | %Inh (GSK3B) |
| --- | --- | --- | --- | --- | --- | --- | --- | --- | --- | --- |
| Cc1ccc(CC(=O)N2CCc3cc(-c4cn(C)c5ncnc(N)c45)ccc32)cc1 [GSK2634758] | 41% | 34% | 42% | 0% | 0% | 24% | 0% | 0% | 9% | 0% |
| Cn1ccc2ncnc(Oc3ccc(NC(=O)Nc4cc(C(C)(C)C)on4)c(Cl)c3)c21 | 35% | 13% | 0% | 16% | 62% | 1% | 0% | 8% | 0% | 0% |
| CCOC(=O)N1CCC(n2cnc(-c3ccc(F)cc3)c2-c2ccnc(N)n2)CC1 [SB-219952] | 0% | 59% | 44% | 0% | 8% | 0% | 32% | 20% | 0% | 37% |
| CC(=O)c1c(-c2ccncc2)[nH]c(-c2ccncc2)c1C [GW493036] | 37% | 27% | 0% | 0% | 0% | 66% | 0% | 0% | 81% | 58% |
| Cn1ccc2ncnc(Oc3ccc(NC(=O)Nc4ccnc(C(F)(F)F)c4)c(Cl)c3)c21 | 0% | 0% | 10% | 0% | 0% | 29% | 100% | 0% | 11% | 0% |
| CSc1nccc(-c2c(-c3ccc(F)cc3)ncn2CCCN2CCOCC2)n1.Cl [SB-217146] | 0% | 6% | 0% | 45% | 0% | 11% | 10% | 0% | 0% | 18% |
| CCn1c(-c2nonc2N)nc2cncc(CNC3CCNCC3)c21.Cl [SB-747651] | 43% | 19% | 6% | 5% | 0% | 59% | 0% | 0% | 37% | 24% |
| COC(=O)c1cccc(NC(=O)NC2CCN(c3ccnc(Nc4cc(OC)c(OC)c(OC)c4)n3)C2)c1 (stereo not shown) [GSK1379767] | 9% | 27% | 0% | 13% | 0% | 49% | 0% | 0% | 2% | 0% |
| Nc1nccc(-c2ccc3c(N)n[nH]c3c2)n1 [GSK1034945] | 32% | 15% | 0% | 100% | 0% | 40% | 52% | 0% | 0% | 19% |
| O=C(Nc1ccccc1)c1cccc(Oc2ccc3nccn3n2)c1 | 1% | 8% | 0% | 0% | 0% | 26% | 0% | 0% | 0% | 0% |
| COc1cc2ncn(-c3cc(OCC4CCCCC4)c(C(N)=O)s3)c2cc1OC [GSK204559] | 29% | 79% | 6% | 23% | 7% | 40% | 27% | 98% | 0% | 0% |
| OCCn1cc(-c2cnc3nnn(Cc4ccc5ncccc5c4)c3n2)cn1 | 0% | 6% | 0% | 3% | 0% | 1% | 0% | 0% | 0% | 0% |
| COC(=O)c1cccc(NC(=O)NC2CCN(c3ccnc(NCc4ccc(F)cc4)n3)CC2)c1 [GSK1379860] | 10% | 0% | 0% | 0% | 0% | 38% | 0% | 0% | 6% | 8% |
| C[C@@H]1CNc2c(sc3ccc4nc(-c5ccc(O)cc5)ccc4c23)C(=O)N1 | 4% | 0% | 12% | 41% | 0% | 0% | 28% | 24% | 9% | 0% |
| Cl.Nc1n[nH]c2cc(-c3ccccn3)ccc12 [GSK2189892] | 0% | 0% | 0% | 0% | 0% | 0% | 0% | 0% | 4% | 0% |
